# An excerpt weighted towards active compounds, which were near 5.3% of everything screened.
# ALOX15B inhib: 15-hLO-2 (ALOX15B) enzyme inhibition; O15296; purified 15hLO-2, xylenol orange hydroperoxide absorbance; Potency, µM (series often up to 57.1 µM), inactives show top-dose activity change, negative = inhibition, actives largely listed as inhibitors; 0.56% of 110,000 active; AID 881; note: potency is the fitted concentration of half-maximal effect; nearly all actives have a fitted effect of over 60% in size
#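 Enzyme 50 nM, AA 45 uM, 25 mM Hepes pH 7.5 + 0.01% Triton X-100; cpd preinc 15 min RT, rxn 90 min RT; stop/detect with 200 uM XO + 300 uM Fe(II) in 50 mM H2SO4, 30 min; A573/A405.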
# IMPase cell inh: cell-permeable inhibitors of inositol monophosphatase (IMPase); P97697; CHO-M1 cells, IP1 accumulation, HTRF TR-FRET ratio; inhibition (IP1 accumulation), % at 46.1 µM; 120,000 tested, under 10 active; AID 901; active = well fitted curve in the direction sought with a large enough effect in the signal ratio, not every such curve was filed as active; inconclusive = small, poorly fitted or top-dose-only effect, or a change in a side signal; inactive = no such curve, though single readings can be large or run the other way; the % refers to the signal ratio;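 note: cells stimulated with carbachol in lithium chloride buffer; plate controls were DMSO basal wells for no effect and reference inhibitor wells for full effect; higher means more IMPase inhibition seen as more IP1 and lower FRET ratio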
# Target sequence (P97697 whole entry, looked up): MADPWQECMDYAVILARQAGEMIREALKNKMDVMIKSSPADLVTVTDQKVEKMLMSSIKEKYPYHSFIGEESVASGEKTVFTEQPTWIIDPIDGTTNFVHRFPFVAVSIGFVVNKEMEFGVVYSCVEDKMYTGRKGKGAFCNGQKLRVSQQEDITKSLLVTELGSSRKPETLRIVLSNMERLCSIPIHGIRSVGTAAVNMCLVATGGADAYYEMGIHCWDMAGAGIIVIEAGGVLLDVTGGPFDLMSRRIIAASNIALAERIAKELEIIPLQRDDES
#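 Seeded CHO-M1 cells were dosed with compound at up to 46 uM, stimulated with carbachol for 30 min, then lysed in IP-One detection reagents. Higher IP1 lowers the TR-FRET signal.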
# IMPase Li cell: membrane-permeable IMPase blocker, potentiated with lithium | 0.35% of 210,000 active | CHO-M1 cells, IP1 TR-FRET (IP-One), carbachol + lithium | Potency, µM (highest dose often 59.4 µM), for inactives: at the highest dose activity, negative = IMPase inhibition, actives largely listed as inhibitors | AID 1457;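 note: IP1 builds up when IMPase is blocked and the TR-FRET signal falls; potency is the fitted concentration of half-maximal effect; plate controls were basal vehicle for no effect and high inhibitor control for full effect; nearly all actives have a fitted effect of over 50% in size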
#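 Concentration–response in CHO-M1 cells, lithium-potentiated; 30 min at 37C. IP1 detected by competitive TR-FRET after 10 min lysis at RT. Hill-fitted AC50.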
# ALOX12 inhib: 12-hLO (ALOX12) enzyme inhibition | P18054 | Potency, µM (top dose mostly 57.1 µM), without a hit: at the top dose activity change, negative = inhibition, actives largely listed as inhibitors | AID 1452 | purified 12-hLO, xylenol orange hydroperoxide absorbance | 0.12% of 150,000 active; note: potency is the fitted concentration of half-maximal effect; nearly all actives have a fitted effect of over 55% in size
#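 Lipoxygenase turnover measured by absorbance at 573 and 405 nm after Fe-XO development. Human 12hLO 150 nM, arachidonate 40 uM, pH 7.0 Hepes buffer with detergent; 15 min compound preincubation, 30 min reaction.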
# PNC inhibitor: perinucleolar compartment assembly inhibition | 3.1% of 140,000 active | PC3M PTB-GFP, PNC prevalence imaging, 16 h; active compounds read low | AID 2417 | activity change (PNC), negative = inhibition, % at 10 µM;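 active = readout at or below -70, meaning at least 70% loss of cells showing the perinucleolar compartment, a nuclear body marking cancer cells; inconclusive = readout between -30 and a set limit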;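 note: plate controls were DMSO wells for no effect and camptothecin positive control wells for full effect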
#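 PC3M cells stably expressing PTB-GFP, 750–1000 cells/well, treated 16 h at 37 °C with compound (23 nl of library stock), in duplicate. After paraformaldehyde fixation and Hoechst stain, imaged at 20x; PNC prevalence scored by image analysis.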
# HPGD inh: inhibitors of human 15-hydroxyprostaglandin dehydrogenase (HPGD); P15428; AID 894; 4.3% of 150,000 active; purified HPGD, NADH fluorescence kinetic, PGE2 substrate; Potency, µM, for inactives: at the top dose activity change, negative = inhibition, actives largely listed as inhibitors; active = well fitted inhibition curve with a large enough effect, not every such curve was filed as active; inconclusive = small, poorly fitted or top-dose-only effect, or another doubt; inactive = no such curve, though single readings can be large or run the other way; note: potency is the fitted concentration of half-maximal effect
# Target sequence (P15428 whole entry, looked up): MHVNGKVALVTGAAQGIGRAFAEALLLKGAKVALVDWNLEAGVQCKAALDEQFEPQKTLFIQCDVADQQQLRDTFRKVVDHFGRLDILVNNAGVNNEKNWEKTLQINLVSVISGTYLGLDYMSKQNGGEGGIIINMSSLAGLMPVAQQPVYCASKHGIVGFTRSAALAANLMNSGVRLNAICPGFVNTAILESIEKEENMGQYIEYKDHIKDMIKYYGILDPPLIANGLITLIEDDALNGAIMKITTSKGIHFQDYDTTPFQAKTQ
#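 NADH formation kinetics: reaction with 30 uM PGE2 and 1 mM NAD+ (final), 20 nM enzyme, Tris-HCl pH 8 with Tween 20, after 15 min compound preincubation at room temperature. Fluorescence change, last versus first of five reads.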
# An asterisk follows results filed as active; ? = inconclusive; nt = no result given; ! = a repeat was not active; [ ] = dose if it differs, or a comment. Unless noted, calls come from the whole dose curve; as a rule, active = well fitted curve in the direction sought with a large enough effect; inconclusive = small, poorly fitted or top-dose-only effect, or another doubt; inactive = no such curve, though single readings can be large; an effect the other way counts as inactive or inconclusive. Unless noted, % is set by controls: 0 for no effect and ±100 for the full control effect.
SMILES,ALOX15B inhib,IMPase cell inh,IMPase Li cell,ALOX12 inhib,PNC inhibitor,HPGD inh
COc1ccc(/C=C/C(=O)c2ccc(O)cc2)cc1COc1ccc(F)cc1,-4%,3,nt,-23%,?,nt
C=CCN1/C(=C(\C#N)C2=NS(=O)(=O)c3ccccc32)N(C)c2ccccc21,-6%,0,7%[38.3 µM],-7%,-4,14µM*
CC(=O)c1cccc2c(O)c(C3=Nc4ccccc4C3=O)[nH]c12,nt,59,67%,-13%,-22,14µM*
CC1CCCCN1C(=O)CCS(=O)(=O)c1cccc2nonc12 (stereo not drawn),nt,nt,2%,nt,nt,nt
CN(Cc1cccc(Cl)c1Cl)C(=O)c1ccc(NC(=O)CC#N)cc1,nt,-8,2%,-2%,16,18µM*
COc1ccc(Oc2c(C(F)(F)F)oc3c(CN4CCCC(C)C4)c(O)ccc3c2=O)cc1 (stereo not drawn),nt,-3,nt,nt,nt,nt
O=C1CC(N(O)C2CC(=O)N(Cc3ccccc3)C2=O)C(=O)N1Cc1ccccc1 (stereo not drawn),?,-7,6%[38.3 µM],1%,38,32µM*
CCCc1nnc(SCc2ccc(OCC)cc2)n1N,-2%,-5,4%[38.3 µM],4%,-18,28µM*
CC1=NN(c2ccc(Cl)cc2)C(=O)C1C(c1cccc(O)c1)c1c(C)[nH]n(-c2ccc(Cl)cc2)c1=O (stereo not drawn),nt,nt,12%,?,16,25µM*
Cc1ccc(S(=O)(=O)N2CCC(C(=O)NNC(=O)C3CC3)CC2)cc1Cl,nt,nt,1%,nt,nt,nt
Cc1ccc(C(=O)NCC(=O)OC(C)C(=O)NCCC2=CCCCC2)cc1C (stereo not drawn),nt,-6,-1%,-2%,-17,3%
Cn1c(NC(=O)c2ccccc2)c(-c2cccs2)c(=O)c2ccccc21,0%,-3,4%[38.3 µM],3%,7,-8%
Cc1cc(C)cc(CSCC(=O)N/N=C/c2ccc(OCC(=O)NCc3ccco3)cc2)c1,?,1,6%[38.3 µM],1%,?,-18%
O=C(Cn1nc2ccccc2n1)N/N=C/c1cc([N+](=O)[O-])ccc1O,nt,nt,3%,nt,nt,nt
CN1CCN(Cc2c(O)ccc3occ(C(=O)c4ccccc4)c23)CC1,26%,7,8%,5%,?,-5%
COc1ccc(OCCCC(=O)NC(C)c2ccccc2)cc1 (stereo not drawn),6%,3,15%[38.3 µM],-1%,6,-8%
CN1CCc2cccc3c2[C@@H]1Cc1ccc(O)c(O)c1-3,?,?,29%,?,-11,8.9µM*!
CCCc1[nH][nH]c(=O)c1C(c1cccc(Cl)c1)C(C#N)C#N (stereo not drawn),0%,0,-5%[38.3 µM],-9%,14,16µM*
CCSCCOC(=O)C1=C(C)NC2=C(C(=O)CCC2)C1c1coc2ccccc2c1=O (stereo not drawn),-18%,4,-16%[38.3 µM],-3%,?,-2%
Cc1ccc(-c2ccc(/C=C3\C(=O)ON=C3c3ccccc3)o2)c([N+](=O)[O-])c1,4µM*,3,21%[38.3 µM],-8%,26,1.3µM*
COc1cccc(-c2nccc(N(C)Cc3ccco3)n2)c1,-10%,nt,10%,nt,nt,nt
O=C(/C=C/c1ccc(O)c(O)c1)O[C@@H]1C[C@@](O)(C(=O)O)C[C@H](O)[C@@H]1O,-2%,3,14%,-4%,nt,-14%
Fc1cccc(NC(=S)NCCc2ccccc2)c1,nt,nt,-4%,-21%,46,-24%
O=C(COc1ccc(-c2nnco2)cc1)N1CCN(S(=O)(=O)c2ccccc2)CC1,4%,9,-4%[38.3 µM],-1%,-81*,-3%
COc1ccc2nc3oc(C(=O)N4CCN(c5cccc(Cl)c5)CC4)cc3cc2c1,5%,11,13%,2%,-87*,176%
SMILES,ALOX15B inhib,IMPase cell inh,IMPase Li cell,ALOX12 inhib,PNC inhibitor,HPGD inh
S=c1[nH]nc(Cc2cccs2)n1-c1cccc2ccccc12,nt,nt,0%,-1%,-6,25µM*
O=C(CSc1nc2cc(Cl)ccc2o1)c1cccs1,6%,6,4%[38.3 µM],-6%,?,14µM*
S=C(Nc1ccc(Cl)cc1Cl)Nn1cnnc1,nt,nt,7%,-12%,?,7.9µM*
O=C(COc1ccc2ccccc2c1)N/N=C/C1CC=CCC1 (stereo not drawn),nt,nt,0%,-1%,13,-5%
CC1=C(C(=O)Nc2ccccc2)C2(CCCCC2)C(C(N)=O)C(=S)N1 (stereo not drawn),nt,nt,-3%,-1%,9,-18%
Cc1cc(SCC(=O)N2CCCC2)nc2ccccc12,-14%,-7,-28%[38.3 µM],1%,-15,13µM*
O=c1cc(-c2ccc(O)cc2)oc2cc(O)ccc12,-3%,nt,-27%,-6%,nt,?
COc1cc2cc(CN(Cc3cccs3)C(=S)Nc3ccccc3)c(=O)[nH]c2cc1OC,nt,nt,0%,5%,35,-25%
CCc1nnc(SCc2ccc(CSc3nnc(CC)n3N)cc2)n1N,3%,2,17%[38.3 µM],1%,28,-6%
C=C(C(C)=O)C(O)c1cccc(Br)c1 (stereo not drawn),nt,nt,-1%,nt,nt,-5%
Nc1ccc(N)c(Cl)c1,-16%,nt,12%,-11%,nt,?
Cc1ccc(C(=O)CSc2ccccn2)cc1,-21%,-6,0%[38.3 µM],-15%,14,?
O=C1c2ccccc2C(=O)N1c1cccc(-c2nc3ccccc3o2)c1,-11%,?,1%[38.3 µM],1%,-89*,-7%
O=C(NCc1ccccc1)c1ccc(Cc2nc3ccccc3[nH]2)cc1,nt,nt,nt,-5%,nt,-4%
O=C1S/C(=C\c2ccc(N3CCOCC3)o2)C(=O)N1Cc1c(F)cccc1Cl,6.3µM*,9,3%[38.3 µM],-20%,28,?
CC1=NN(c2ccc(S(=O)(=O)O)cc2)C(=O)/C1=C\c1ccc(Cl)cc1,-11%[11.4 µM],nt,4%,1%[11.4 µM],nt,?
COc1cc(C(=S)N2CCOCC2)ccc1OS(=O)(=O)c1ccccc1[N+](=O)[O-],nt,nt,5%,0%,25,?
O=C1OC(c2ccc(O)c(-c3ccccc3)c2)(c2ccc(O)c(-c3ccccc3)c2)c2c(Cl)c(Cl)c(Cl)c(Cl)c21,0%[11.4 µM],nt,3%,4%[11.4 µM],nt,-8%
O=C(COC(=O)c1ccc(Cl)s1)c1cc2ccccc2o1,-27%,1,17%[38.3 µM],-4%,?,35µM*
N#C/C(C(=O)NCc1ccco1)=C1/SC=C(c2ccccc2)N1c1ccccc1,nt,nt,11µM*,-4%,19,?
CNC(=O)c1ccc(Oc2ccc(C(=O)NC)cc2)cc1,-14%,3,-18%[38.3 µM],-5%,-2,2.5µM*
COCc1cc(C)nc2sc(C(=O)N3CCCC3)c(N)c12,-7%,4,7%[38.3 µM],-5%,-117*,2.5µM*
CC(=O)N1CCN(CCN=CC2=C(O)CC(c3ccco3)CC2=O)CC1 (stereo not drawn),5%,3,7%[38.3 µM],1%,?,-17%
Cc1cc2nc3[nH]c4c(Cl)cc(Cl)cc4c3nc2cc1C,-5%[11.4 µM],nt,-3%,1%[11.4 µM],nt,-7%

# Source: PubChem BioAssay
